Values joined by “and” are separate entries in the source; they are usually repeats but may differ in a detail not shown here. Equal values may be shown once. Inconclusive results are not listed. Some structures have more than one record in an assay (separate samples or runs), and their calls can disagree. Unmarked numbers belong to inactive results. Active and inactive are the calls of the source. The call rests on the fitted dose curve; in most records, active means well fitted inhibition curve with a large enough effect; inconclusive means small, poorly fitted or top-dose-only effect; inactive means flat fitted curve, though single readings scatter.

This note sets out measurements from PubChem BioAssay (NCATS).

One assay concerns CRL-7250. The assay can be described thus: Cytotoxic Profiling of Annotated Libraries Using Quantitative High-Throughput Screening (AID 1296008). Further: potency means the concentration at half of the fitted maximal effect. On max response: on the % scale 0 is the no-effect control and ±100 the full control effect. To be noted: Five cell lines viability, CellTiter-Glo ATP luminescence, 48-72 h; max response: active compounds read low. The essentials:
(§1)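 Cytotoxicity was measured as CellTiter-Glo ATP luminescence, read after 10 min at room temperature. Compound treatment of the cells lasted 48 or 72 hr at 37 degrees Celsius in a qHTS format.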
For orientation: ATP-based viability assays read luminescence as a measure of living cells.

In another assay the test system is HEK293. Described as above. To be noted: Five cell lines viability, CellTiter-Glo ATP luminescence, 48-72 h; max response: active compounds read low. The essentials: as §1
The subject of assay [1] is HaCat. Described as above. As to conditions: Five cell lines viability, CellTiter-Glo ATP luminescence, 48-72 h; max response: active compounds read low. The essentials: as §1
The subject of the next assay is KB-3-1. The assay is described as above. As to conditions: Five cell lines viability, CellTiter-Glo ATP luminescence, 48-72 h; max response: active compounds read low. The essentials:
as §1

A further assay concerns MCC-13. The assay can be described thus: qHTS assay to identify novel small-molecules to repurpose for Merkel cell carcinoma treatment (AID 1296009). Further: potency means the concentration at half of the fitted maximal effect. To be noted: MCC and control cell lines, CellTiter-Glo viability, 72 h; series mostly up to 46 µM. The essentials: (§2)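 Cell viability measured by CellTiter-Glo following 72 hr compound treatment at 37 degree celsius, with NPC and MIPE libraries tested in 8- and 11-point concentration series.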
In general terms: Quantitative high-throughput screening tests each substance at several concentrations.

For another assay, the system named is MCC-26. The assay is described as above. To be noted: MCC and control cell lines, CellTiter-Glo viability, 72 h; series mostly up to 46 µM. The essentials: as §2
For another assay, the system named is NIH3T3. Put plainly: Cytotoxic Profiling of Annotated Libraries Using Quantitative High-Throughput Screening (AID 1296008). Further: potency means the concentration at half of the fitted maximal effect. On max response: on the % scale 0 is the no-effect control and ±100 the full control effect. As to conditions: Five cell lines viability, CellTiter-Glo ATP luminescence, 48-72 h; max response: active compounds read low. The essentials:
as §1

Assay [2] concerns HACAT. The assay can be described thus: qHTS assay to identify novel small-molecules to repurpose for Merkel cell carcinoma treatment (AID 1296009). Further: potency means the concentration at half of the fitted maximal effect. To be noted: MCC and control cell lines, CellTiter-Glo viability, 72 h; at 44.8 µM (top of the series) unless noted. The essentials:
as §2

The test system of another assay is P93_24. The assay can be described thus: qHTS profiling for inhibitors of Plasmodium falciparum proliferation (AID 504749).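 Further: 0% = DMSO vehicle and full inhibition = artemisinin control.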 To be noted: P. falciparum in erythrocytes, SYBR Green DNA, 72 h; series mostly up to 28.7 µM. The essentials:
(§3)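 In a 72 h erythrocytic culture (37 C, humidified, 5% CO2) at 2.5% hematocrit and 0.3% starting parasitemia, compounds were tested; SYBR Green I in detergent lysis buffer stained parasite DNA overnight.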

The next assay deals with P94_40. The description is as above. As to conditions: P. falciparum in erythrocytes, SYBR Green DNA, 72 h; series mostly up to 28.7 µM. The essentials:
as §3

For a further assay, the system named is PAD. The description is as above. To be noted: P. falciparum in erythrocytes, SYBR Green DNA, 72 h; series mostly up to 28.7 µM. The essentials:
as §3

In a further assay the test system is PC15. Described as above. As to conditions: P. falciparum in erythrocytes, SYBR Green DNA, 72 h; series mostly up to 28.7 µM. The essentials:
as §3

The subject of a further assay is PC26. The description is as above. To be noted: P. falciparum in erythrocytes, SYBR Green DNA, 72 h; series mostly up to 28.7 µM. The essentials:
as §3

For a further assay, the system named is PC49. The assay is described as above. As to conditions: P. falciparum in erythrocytes, SYBR Green DNA, 72 h; series mostly up to 28.7 µM. The essentials:
as §3

The next assay relates to SC27B. The assay is described as above. To be noted: P. falciparum in erythrocytes, SYBR Green DNA, 72 h; series mostly up to 28.7 µM. The essentials: as §3
Another assay concerns TAB109. The description is as above. To be noted: P. falciparum in erythrocytes, SYBR Green DNA, 72 h; series mostly up to 28.7 µM. The essentials:
as §3

Another assay relates to TAB113. Described as above. As to conditions: P. falciparum in erythrocytes, SYBR Green DNA, 72 h; series mostly up to 28.7 µM. The essentials:
as §3

For the next assay, the system named is TAB165. The description is as above. As to conditions: P. falciparum in erythrocytes, SYBR Green DNA, 72 h; series mostly up to 28.7 µM. The essentials:
as §3

The next assay deals with W2. Described as above. As to conditions: P. falciparum in erythrocytes, SYBR Green DNA, 72 h; series mostly up to 28.7 µM. The essentials: as §3
Further: nearly all actives have a fitted effect of over 60% in size.

As for `COc1cc2nc(-c3ccc(N4CCN(C)CC4)cc3)nc(NCCN3CCOCC3)c2cc1OC`, the Potency in the assay on CRL-7250 was 1.66 µM (active); in the assay on HEK293 it was 5.8 µM (active); in the assay on HaCat [1], 0.935 µM (active); with KB-3-1 it was 66.2 nM (active); with MCC-13, 9.35 µM (active); in the assay with MCC-26, 9.35 µM (active).
Take `COc1cc(N2CCC(N3CCN(C)CC3)CC2)ccc1Nc1ncc(Cl)c(Nc2ccccc2S(=O)(=O)C(C)C)n1`: the Potency is 1.46 µM (active) with CRL-7250; 1.16 µM (active) with HEK293; 3.66 µM (active) with HaCat [1]; 920 nM (active) in the assay with KB-3-1; 1.64 µM (active) in the assay with NIH3T3; 5.9 µM (active) with MCC-26.
On to `CCNc1cc(NC2CCC(O)CC2)nc(Nc2ccc3c(ccn3Cc3ccccc3)c2)n1` (centres undefined), for which, in the assay with CRL-7250, the max response is 1.87%. The Potency in the assay on HEK293 is 20.9 µM (active). The result with HaCat [1], with NIH3T3 and with HACAT [2] was inactive. In addition, the Potency result with MCC-13 and with MCC-26 was “inactive” in each case.
As to `O=C(CCCCCCC(=O)Nc1ccccc1)NO`, the Potency in the assay on CRL-7250 is 8.41 µM (active) and 10.3 µM (active) and 11.8 µM (active); in the assay on HEK293, 5.96 µM (active) and 8.33 µM (active); in the assay on HaCat [1], 7.5 µM (active) and 9.2 µM (active); in the assay on KB-3-1, 7.31 µM (active) and 5.8 µM (active) and 9.35 µM (active); in the assay with NIH3T3, 10.6 µM (active) and 18.7 µM (active); in the assay with MCC-13, 6.68 µM (active). Also, in the assay with MCC-26, the Potency is 20.9 µM (active).
Take `O=C1NC(=O)C(c2ccccc2)(c2ccccc2)N1`: the outcome with P93_24, in the assay on PAD, in the assay on PC15, with PC49, with TAB109 and in the assay on CRL-7250 was inactive. In addition, the Potency result in the assay with P94_40, in the assay with PC26, in the assay with SC27B, in the assay on TAB113, with TAB165 and in the assay on W2 was “inactive” throughout. Further, the Potency result in the assay with MCC-13 and in the assay with MCC-26 was “inactive” each time. Also, the max response with HEK293 was -11.5%; in the assay with HaCat [1], -5.29%; with KB-3-1, 7.95%; with NIH3T3, -3.65%.
As for `CC(C)(C)NC(=O)Nc1cccc(Nc2ncc(F)c(NC(C)(C)CO)n2)c1`, the max response in the assay with CRL-7250 is -1.2% and -11%. Also, the Potency with HEK293 is 11.8 µM (active); in the assay on HaCat [1], 10.5 µM (active) and 16.4 µM (active); in the assay with KB-3-1, 18.7 µM (active) and 20.6 µM (active). For the same compound, the Potency result with MCC-13 and with MCC-26 was “inactive” throughout.
As for `CO[C@H]1C(=O)[C@]2(C)[C@@H](OC)C[C@H]3OC[C@@]3(OC(C)=O)[C@H]2[C@H](OC(=O)c2ccccc2)[C@]2(O)C[C@H](OC(=O)[C@H](O)[C@@H](NC(=O)OC(C)(C)C)c3ccccc3)C(C)=C1C2(C)C`, the max response in the assay with CRL-7250 was -47%; in the assay with HEK293, -66.4%; in the assay with HaCat [1], -71.6%; in the assay on NIH3T3 it was -69.8%. Besides, the Potency in the assay with KB-3-1 was 0.8 nM (active). Further, the Potency result with MCC-13 and in the assay on MCC-26 was “inactive” in each case.
Take `COC1CCC(N(C(=O)C2CCC(C)CC2)c2cc(C3=CCCCC3)sc2C(=O)O)CC1` (centres undefined): the max response was -4.75% in the assay with CRL-7250; -22.6% in the assay on HEK293; -16% in the assay on HaCat [1]; -3.16% with KB-3-1; -0.413% with NIH3T3. In addition, the Potency entry in the assay with MCC-13 and with MCC-26 was “inactive” each time.
Take `Cc1ccc(/C=N/NC(=O)c2ccccc2Oc2ccccc2)o1`: the max response with CRL-7250 was -0.512%; in the assay with HaCat [1] it was -2.81%; in the assay with NIH3T3, -19%. Also, in the assay with HEK293, the Potency was 20.9 µM (active). Moreover, the Potency entry with MCC-13 and with MCC-26 was “inactive” each time.
For the compound `O=C1c2ccccc2-[n+]2ccc3c([nH]c4ccccc43)c21`, the Potency with CRL-7250 was 4.69 µM (active); with HEK293, 2.64 µM (active); in the assay on HaCat [1], 1.32 µM (active); with KB-3-1 it was 2960 nM (active); in the assay with MCC-13, 3.32 µM (active); in the assay with MCC-26 it was 7.43 µM (active).
For the compound `CO[C@H]1C[C@@H]2CC[C@@H](C)[C@@](O)(O2)C(=O)C(=O)N2CCCC[C@@H]2C(=O)O[C@H]([C@H](C)C[C@@H]2CC[C@H](OCCO)[C@H](OC)C2)CC(=O)[C@H](C)C=C(C)[C@@H](O)[C@@H](OC)C(=O)[C@H](C)C[C@H](C)C=CC=CC=C1C`, the max response with CRL-7250 is -75.3%; with HaCat [1], -15.8%. The Potency is 0.0017 µM (active) in the assay on HEK293 and 8.33 µM (active) in the assay on NIH3T3. Moreover, in the assay on MCC-13, the Potency entry is “inactive”.
On to `O=C(NCCN1CCOCC1)c1ccc(Cl)cc1`, for which the result in the assay on P93_24, in the assay with PAD, in the assay on PC15, in the assay with PC49 and with TAB109 was inactive. Further, the Potency entry with P94_40, in the assay on PC26, in the assay with SC27B, in the assay with TAB113, with TAB165 and with W2 was “inactive” in each case. In the assay with MCC-13, the Potency entry is “inactive”. For the same compound, the max response in the assay on CRL-7250 is 0.679%; in the assay on HEK293, -0.241%; in the assay with HaCat [1], -12.4%; with KB-3-1 it was 3.6% and -22.2%; in the assay on NIH3T3 it was 4.53%.
On to `CCOC(CN1C(=O)[C@](CC(=O)Nc2ccc(C)cc2)(NC(=O)Nc2ccc(C)cc2)c2ccccc21)OCC`, for which the max response with CRL-7250 is 2.73%; in the assay with HEK293, -3.95%; in the assay on HaCat [1], -19.2%; with KB-3-1, -11%; in the assay on NIH3T3 it was -3.18%. The Potency result in the assay with MCC-13 and in the assay on MCC-26 was “inactive” in each case.
For the compound `CCc1ccc(OCc2ccccc2C(=O)Nc2ccc3nc(C)cc(N)c3c2)cc1`, the Potency is 10.5 µM (active) with CRL-7250; 8.33 µM (active) in the assay with HEK293; 11.8 µM (active) in the assay with HaCat [1]; 9.35 µM (active) in the assay with NIH3T3; 18.7 µM (active) with MCC-13.
For the compound `C[C@]12CCC3c4ccc(O)cc4CCC3C1CCC2=O` (some centres undefined), the max response in the assay on CRL-7250 is -16.8%; in the assay with HEK293, -11.3%; with HaCat [1], -11.3%; in the assay with KB-3-1 it was 7.4%; in the assay on NIH3T3 it was -7.72%. Moreover, the Potency result in the assay with MCC-13 and with MCC-26 was “inactive” throughout.
On to `NC1=N[C@@]2(c3cc(NC(=O)c4ccc(F)cn4)ccc3F)COC[C@@H]2CS1`, for which the result with CRL-7250 was inactive. The max response with HEK293 was -6.98%; in the assay with HaCat [1], -6.87%; in the assay with KB-3-1 it was 8.68%; in the assay on NIH3T3, 4.73%. In addition, the Potency entry in the assay on MCC-13 and with MCC-26 was “inactive” throughout.
